From ChEMBL document CHEMBL3988442, “University of Dundee, Small-Polar-MMV Screening Library” (2021) come the findings set out here.

Assay [1] addresses T1, Aspartate--tRNA(Asp/Asn) ligase (Mycobacterium tuberculosis (strain ATCC 25618 / H37Rv)) (UniProt P9WFW3).
T1 sequence (whole entry): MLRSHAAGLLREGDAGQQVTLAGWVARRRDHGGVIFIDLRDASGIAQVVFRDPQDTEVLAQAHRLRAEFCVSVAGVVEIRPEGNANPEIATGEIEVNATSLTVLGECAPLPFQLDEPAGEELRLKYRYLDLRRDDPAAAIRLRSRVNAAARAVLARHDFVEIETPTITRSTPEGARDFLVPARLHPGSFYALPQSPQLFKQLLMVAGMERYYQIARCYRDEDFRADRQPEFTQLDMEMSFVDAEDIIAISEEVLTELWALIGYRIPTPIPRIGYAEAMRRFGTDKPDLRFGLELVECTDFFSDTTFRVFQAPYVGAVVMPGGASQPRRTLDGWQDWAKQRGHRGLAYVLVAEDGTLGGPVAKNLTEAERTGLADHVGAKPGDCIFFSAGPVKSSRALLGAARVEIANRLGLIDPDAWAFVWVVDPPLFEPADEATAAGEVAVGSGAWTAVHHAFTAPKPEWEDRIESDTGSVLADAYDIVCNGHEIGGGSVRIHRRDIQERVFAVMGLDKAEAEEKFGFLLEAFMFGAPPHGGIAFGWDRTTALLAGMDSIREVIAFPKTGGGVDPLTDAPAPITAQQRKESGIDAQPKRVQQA
The assay can be described thus: Assay for Asp RNA synthetase-1 from Mycobacterium tuberculosis. Type of assay: functional. Conditions: 30 µM. Set-up: scale not given: direction of the effect not stated beside the values.

In assay [2] the target is Shiga toxin 2 (Escherichia coli O157:H7) (UniProt P09385+P09386). In words: E. coli 0.157:H7 Shiga Toxin SOP - stx2 screening assay. The note with it: 30 µM. Also on record: scale not given: direction of the effect not stated beside the values. In kind it is functional.

Regarding `COc1ccc2c(c1)CN(Cc1nc3ccsc3c(=O)[nH]1)CC2`, the results for the Percent Effect in assay [1] and in assay [2] were -2.11% and 10.8%, respectively.

For `COCC1CCCN(C(=O)c2cc(Cn3ccc4ccccc43)[nH]n2)C1` (centres undefined), the Percent Effect in assay [1] was 9.18%; in assay [2] it was -24.9%.

For `CCNc1cc2c(nn1)CCN(C(=O)Cc1c(C)noc1C)C2`, the Percent Effect is 0.225% in assay [1] and 16% in assay [2].

In the case of `Cc1cc(C(=O)N2CCc3nnc(N)cc3C2)c(C)n1-c1cccnc1`, the values for the Percent Effect in assay [1] and in assay [2] were 7.03% and -28.4%, respectively.

On to `COc1cc(C)nc(N2CCN(C(=O)COCC(F)(F)F)CC2)n1`, for which the results for the Percent Effect in assay [1] and in assay [2] were -2.06% and -20.7%, respectively.

Consider `CCOc1ncccc1NC(=O)NCC(O)c1ccccc1OC` (centres undefined), for which the figures for the Percent Effect in assay [1] and in assay [2] were -0.742% and -2.67%, respectively.

For the compound `O=C(c1cccnc1)N1CCc2ncnc(C3CCOC3)c2CC1` (centres undefined), the Percent Effect in assay [1] is -5.37%; in assay [2], -9.92%.

Turning to `CSc1ccc(C(CN)N2CCc3sccc3C2)cc1` (centres undefined), the Percent Effect in assay [1] is -1.53%; in assay [2], -31.4%.

For `Cc1ncsc1C(=O)N(Cc1cccnc1)C1CC1`, the Percent Effect in assay [1] is -0.522%; in assay [2] it was 5.93%.

Regarding `Cc1cnn(CCC(=O)N2CCN(c3nc(C)cs3)CC2)c1`, the values for the Percent Effect in assay [1] and in assay [2] were -4.11% and -15.5%, respectively.

Regarding `O=C1COC2(CCN(Cc3ccoc3)CC2)CN1c1ccsc1`, the Percent Effect in assay [1] was 4.25%; in assay [2], -18.4%.

As for `Cc1cc(NC(=O)NCCc2cccs2)n(C)n1`, the Percent Effect in assay [1] was 1.39%; in assay [2], -38.4%.

As for `CN(C(=O)C1CSCN1S(=O)(=O)c1ccc(F)cc1)C1CC1` (centres undefined), the results for the Percent Effect in assay [1] and in assay [2] were -0.268% and 7.34%, respectively.

With `CS(=O)(=O)NCC1CCCN(C(=O)c2ccc(Cl)o2)C1` (centres undefined), the Percent Effect in assay [1] was 1.23%; in assay [2], -7.98%.

For `CN(C)C(=O)c1ccc2c(c1)N(C)C(CC(=O)NCCC(C)(C)C)CO2` (centres undefined), the results for the Percent Effect in assay [1] and in assay [2] were 0.279% and 5.86%, respectively.

For `COc1ccc(CNCC(C)Oc2ccccn2)cc1Br` (centres undefined), the Percent Effect is -3.54% in assay [1] and -30.6% in assay [2].

For the compound `CCOCCn1nc(C)cc1C(=O)N1CCN(C(C)C)C(CC)C1` (centres undefined), the values for the Percent Effect in assay [1] and in assay [2] were -1.08% and 10.1%, respectively.
